# High-throughput results as filed in PubChem.
# DT40 TDP1 no CPT: qHTS for Inhibitors of human tyrosyl-DNA phosphodiesterase 1 (TDP1): qHTS in cells in absence of CPT; hit rate 15% among 420,000; AID 686978, 2013; Potency, µM (titrated, usually from 46.2 µM), actives largely listed as inhibitors; DT40 Tdp1-/- hTDP1 cells, no CPT, ATP luminescence, 48 h; also: nearly all actives have a fitted effect of over 55% in size
#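 Luminescent ATP content (CellTiter-Glo) served as the growth readout. Knockout chicken DT40 cells expressing human TDP1 were exposed to compounds without camptothecin for a minimum 48 hr at 37 °C.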
# HT1080 IDH1KD tx: qHTS for induction of synthetic lethality in tumor cells producing 2HG: qHTS for the HT-1080-IDH1KD cell line; HT-1080 IDH1 knockdown viability, ATP luminescence, 48 h; Potency, µM (highest dose often 46.1 µM), actives largely listed as cytotoxic; hit rate 2% among 360,000; AID 686971, 2013
#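 Luminescent ATP read-out (CellTiter-Glo, 10 min at room temperature) after 48 h compound exposure at 37 °C gave viability of IDH1-knockdown HT-1080 cells. Activity was normalised to DMSO and cell-free wells, then fitted as concentration-response curves.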
# HT1080NT lethal: qHTS for induction of synthetic lethality in tumor cells producing 2HG: qHTS for the HT-1080-NT fibrosarcoma cell line; HT-1080-NT fibrosarcoma viability, CellTiter-Glo ATP luminescence, 48 h; hit rate 1.6% among 360,000; Potency, µM (top dose mostly 46.1 µM), most hits filed as cytotoxic; AID 686970, 2013;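 also: NT is the 2HG producing partner of a matched IDH1 knockdown line; nearly all actives have a fitted effect of over 55% in size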
#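 Toxicity toward the 2HG-producing NT line was scored as %Activity, normalised to DMSO and no-cell wells, from CellTiter-Glo luminescence after 48 hours' treatment.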
# IL1B secr inh: qHTS for Inhibitors of Inflammasome Signaling: IL-1-beta AlphaLISA Primary Screen. THP-1 LPS/ATP IL-1B secretion, AlphaLISA, 16 h; active compounds read low. activity change, % at 57.5 µM. hit rate 4.7% among 360,000; in the data active = activity change below about -50%; inconclusive = mostly about -30% to -49%
#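 Secreted IL-1B measured by AlphaLISA bead assay after 16 h compound exposure of THP-1 cells; compounds (final up to 57.5 uM) added 1 h before LPS (250 ng/mL) and ATP (1.25 mM) stimulation; lower signal means less secretion.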
# DT40 TDP1 CPT: qHTS for Inhibitors of human tyrosyl-DNA phosphodiesterase 1 (TDP1): qHTS in cells in presence of CPT; hit rate 12% among 420,000; AID 686979, 2013; Potency, µM (doses to about 46.2 µM), most hits filed as inhibitors; chicken DT40 Tdp1-/-;hTDP1 cells + 20 nM CPT, ATP luminescence, 48 h; also: nearly all actives have a fitted effect of over 55% in size
#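 Chicken DT40 Tdp1-/- cells stably complemented with human TDP1 were seeded at 400 cells/well in medium containing 20 nM camptothecin, exposed to pin-transferred compounds, and grown at 37 °C for at least 48 hr. Viability was read as ATP luminescence.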
# A number is an active result; i = inactive; ? = inconclusive; nt = not tested or not shown; [ ] = remark or other dose. Most compounds without a hit are left out; they make up all but 19% or so of the library. Unless noted, calls follow the shape of the dose curve; as a rule, active = well fitted curve in the direction sought with a large enough effect; inconclusive = small, poorly fitted or top-dose-only effect, or another doubt; inactive = no such curve, though single readings can be large; an effect the other way counts as inactive or inconclusive.
SMILES,DT40 TDP1 no CPT,HT1080 IDH1KD tx,HT1080NT lethal,IL1B secr inh,DT40 TDP1 CPT
COC(=O)c1ccc(NC(=O)c2nc(S(=O)(=O)Cc3ccccc3F)ncc2Cl)cc1,0.89µM,nt,nt,nt,0.71µM
CS(=O)(=O)Nc1nc2n(n1)C(c1ccccc1)CC(c1ccccc1)N2 (centres undefined),i,i,i,i,i
Cc1sc(NC(=O)C2=COCCO2)nc1-c1ccc(Cl)cc1,21µM,i,i,i,?
c1ccc(-c2ccc3c(c2)c2c4n3CCN=C4CCC2)cc1,?,?,?,?,23µM
COc1ccc(/C=N/Nc2snc(SC)c2C#N)cc1OC,?,?,i,i,16µM
COC/C=C/C1=CC2=CC(=O)C(C)(OC(=O)c3cnc4ccccc4n3)C(=O)C2=CN1Cc1ccc(OC)cc1 (centres undefined),?,i,i,-60,23µM
COc1ccccc1-c1nnc(NC(=O)c2ccc(S(=O)(=O)N(C)CC3CCCO3)cc2)o1 (centres undefined),?,?,i,i,?
CC(C)(C)c1ccc(C(=O)N2CCN(C(=O)c3cccs3)CC2)cc1,?,i,i,i,?
CCSc1nsc(NC(=O)Nc2ccc(F)cc2F)n1,4.6µM,i,?,-90,4.6µM
O=c1c2ccccc2c(-c2cccc(C(F)(F)F)c2)nn1-c1ccccc1,?,i,i,i,?
CCCn1c(=N)n(CC(O)COc2ccc(C)cc2)c2ccccc21 (centres undefined),5.17µM,16.4µM,16.4µM,nt,4.61µM
FC(F)(F)c1cccc(N2CCN(C3CC4CCC3C4)CC2)c1 (centres undefined),?,?,i,i,i
CC(=O)N1c2ccccc2N(Cc2ccc(C)cc2C)C(=O)C1(C)C,5.8µM,16.4µM,?,i,6.51µM
CCCc1nc2ccccc2n1C(C(=O)NC(C)(C)C)C1CC1 (centres undefined),?,i,i,i,i
CCNc1nc(C#N)nc(N2CCOCC2)n1,13µM,nt,nt,nt,?
COCCCNC(=O)c1cc2c(-c3ccc(Cl)cc3)nn(C)c2s1,?,i,i,i,?
CC1C(=O)N(Cc2cn(CC3CCCCC3)nn2)CCS(=O)(=O)N1Cc1ccc(-c2cccc(CO)c2)cc1 (centres undefined),23µM,i,i,i,15µM
CCN(CC)CCCN1C(=O)CSC1c1ccc([N+](=O)[O-])cc1 (centres undefined),i,i,i,i,i
Cc1cc(=O)oc2cc(OCC(=O)NCCc3c[nH]c4ccc(F)cc34)ccc12,i,i,i,i,i
CCc1ccc(/C=C2\SC(=S)N(CCCC(=O)N3CCCC3)C2=O)cc1,?,i,i,i,?
COc1ccc(-c2cc(C(=O)N(C)Cc3ccc(F)cc3)c3ccccc3n2)cc1OC,?,i,i,i,23µM
CC1CCCN(S(=O)(=O)c2ccc(N3CCCCS3(=O)=O)cc2)C1 (centres undefined),i,nt,nt,nt,i
COc1cccc2oc3cc(C#Cc4ccccn4)ccc3c(=O)c12,?,i,i,-55,?
COC(=O)c1cccc(C(=O)N2CCc3c(C(=O)OC)c(OCc4ccccn4)cc(=O)n3CC2)c1,i,nt,nt,nt,i
CN(C)c1cccc(C(=O)OC(C(=O)Nc2ccc([N+](=O)[O-])cc2Br)c2ccccc2)c1 (centres undefined),?,i,i,i,i
SMILES,DT40 TDP1 no CPT,HT1080 IDH1KD tx,HT1080NT lethal,IL1B secr inh,DT40 TDP1 CPT
O=C(COc1ccccc1Cl)Nc1ccc(OCc2cc(=O)n3ccsc3n2)cc1,i,nt,nt,nt,i
COc1ccc(CNC(=O)CN(C(=O)c2snc(C(N)=O)c2N)c2ccccc2F)cc1,i,i,i,?,i
Cc1ccccc1C(=O)NC(NC(=O)c1ccccc1C)c1cccc([N+](=O)[O-])c1,?,i,i,i,i
CC1(C)C=Cc2c(c3ccccc3[nH]c2=O)O1,?,i,i,i,i
Cc1cc(C)c(C)c(S(=O)(=O)N(C)C2CCN(C)CC2)c1C,16µM,i,i,i,23µM
Cc1ccc(NS(=O)(=O)c2cc([N+](=O)[O-])ccc2NNC(=S)Nc2cc(C)ccc2C)c(C)c1,21µM,?,?,-67,?
CCc1noc(C)c1C(=O)Nc1ccc(Cl)c(S(=O)(=O)N2CCCCC2)c1,?,i,i,i,?
Cc1cccc(NC(=S)N2CCC(c3nc4ccccc4o3)CC2)c1,29µM,i,i,i,?
O=C(Cc1ccc(-c2ccccc2)cc1)Nc1ccccn1,?,i,i,-69,i
CCOC(=O)C1CCCCN1C(=O)c1ccc2nc(Cc3ccc(OC)cc3)oc2c1 (centres undefined),?,i,i,i,?
Cc1cc(C(=O)Nc2ccc3c(c2)CCC3)ccc1[N+](=O)[O-],?,i,i,-69,i
COCCn1c(=S)[nH]c2cc(C(=O)N3CCN(c4ccccc4OC)CC3)ccc2c1=O,?,i,i,i,?
COc1cccc(S(=O)(=O)Nc2ccc(C(=O)Nc3ccncc3)cc2)c1,?,i,i,i,13µM
CN(C(=O)COC(=O)/C=C/c1ccccc1[N+](=O)[O-])c1ccccc1,i,i,i,i,i
CCOC(=O)CSc1nc2ccc(NC(=O)c3ccc(Cl)cc3)cc2s1,?,nt,nt,nt,i
Cc1nn(-c2ccccn2)c2c1C(=O)C(Br)CC2 (centres undefined),3.66µM,i,i,-105.8,5.17µM
CC(=O)C1=C(C)NC(SCC(=O)Nc2nc3ccccc3s2)=C(C#N)C1c1ccc(Cl)cc1 (centres undefined),18µM,i,i,i,?
N#CCC(=O)N/N=C/c1c(-c2ccccc2)n(-c2ccccc2)c2ccccc12,21µM,i,i,i,?
CCc1ccc(S(=O)(=O)N2c3ccc(C)cc3C3CN(C)CCC32)cc1 (centres undefined),?,i,i,-51,?
COc1ccc(NC(=O)c2ccccc2NC(=O)CN2CCCCCC2)cc1,i,i,i[9.24 µM],i,?
CC(=O)C1(O)CCC2C3CC(C)C4=CC(=O)C=CC4(C)C3(F)C(O)CC21C (centres undefined),i,?,?,-54,?
Nn1c(SCc2c(F)cccc2F)nnc1-c1ccccn1,i,i,i,nt,i
Cc1nc2sc(C(c3cccs3)N3CCN(Cc4ccccc4)CC3)c(O)n2n1 (centres undefined),i,i,i,i,23.1µM
